Experimental data reported in the supplement of paper PMC6555819.

How the values were obtained:
Test in all cases: PBM binding z-score (relative to random genomic background probes); higher = stronger binding; sequences stand for … in GC…GCGATTGACAGCGTAGAATGAAGG
[1] = tested on: FXR:RXRa (NR concentration 270 nM, RXRa partner concentration 90 nM)
Summary of the method: (§1)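 Binding buffer was PBS pH 7.4 with 2% milk, 0.02% Triton X-100, 1 mM DTT, 0.2 mg/mL BSA and 0.4 mg/ml salmon testes DNA. In it, ligand-free nuclear receptor dimers were incubated 1 h on custom Agilent 4×180K protein-binding microarrays carrying double-stranded probes. Antibodies against each partner (one per run) detected binding, and z-scores were calculated against random background probes after regression normalization of scanned fluorescence.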

[2] = tested on: LXRa:RXRa (NR concentration 270 nM, RXRa partner concentration 90 nM)
Summary of the method: as §1

[3] = tested on: LXRa homodimer (NR concentration 270 nM)
Summary of the method: as §1

[4] = tested on: LXRb:RXRa (NR concentration 270 nM, RXRa partner concentration 90 nM)
Summary of the method: as §1

[5] = tested on: LXRb homodimer (NR concentration 270 nM)
Summary of the method: as §1

[6] = tested on: PPARa:RXRa (NR concentration 270 nM, RXRa partner concentration 90 nM)
Summary of the method: as §1

[7] = tested on: PPARg:RXRa (NR concentration 180 nM, RXRa partner concentration 90 nM)
Summary of the method: as §1

[8] = tested on: PPARg:RXRa 270nM:90nM, anti-RXR (NR concentration 270 nM, RXRa partner concentration 90 nM)
Summary of the method: as §1

[9] = tested on: PPARg:RXRa 30nM:10nM, anti-RXR (NR concentration 30 nM, RXRa partner concentration 10 nM)
Summary of the method: as §1

[10] = tested on: PPARg:RXRa 90nM:30nM, anti-RXR (NR concentration 90 nM, RXRa partner concentration 30 nM)
Summary of the method: as §1

[11] = tested on: PPARg:RXRa DBDmut IVT, anti-RXR (DBD mutation: RXRa K156A/R161A, NR concentration 270 nM, RXRa partner concentration 90 nM)
Summary of the method: as §1

[12] = tested on: PPARg:RXRa IVT, anti-PPARg (NR concentration 270 nM, RXRa partner concentration 90 nM)
Summary of the method: as §1

[13] = tested on: PPARg DBDmut:RXRa IVT, anti-PPARg (DBD mutation: PPARg1 K132A/R137A, NR concentration 270 nM, RXRa partner concentration 90 nM)
Summary of the method: as §1

[14] = tested on: PPARg DBDmut IVT, anti-PPARg (DBD mutation: PPARg1 K132A/R137A, NR concentration 270 nM)
Summary of the method: as §1

[15] = tested on: PPARg homodimer (NR concentration 180 nM)
Summary of the method: as §1

[16] = tested on: PXR:RXRa (NR concentration 270 nM, RXRa partner concentration 90 nM)
Summary of the method: as §1

[17] = tested on: PXR homodimer (NR concentration 270 nM)
Summary of the method: as §1

[18] = tested on: RARa:RXR (NR concentration 270 nM, RXRa partner concentration 90 nM)
Summary of the method: as §1

[19] = tested on: RARa homodimer (NR concentration 270 nM)
Summary of the method: as §1

[20] = tested on: RARb:RXRa (NR concentration 270 nM, RXRa partner concentration 90 nM)
Summary of the method: as §1

Sequence | PBM binding z-score [1] | PBM binding z-score [2] | PBM binding z-score [3] | PBM binding z-score [4] | PBM binding z-score [5] | PBM binding z-score [6] | PBM binding z-score [7] | PBM binding z-score [8] | PBM binding z-score [9] | PBM binding z-score [10] | PBM binding z-score [11] | PBM binding z-score [12] | PBM binding z-score [13] | PBM binding z-score [14] | PBM binding z-score [15] | PBM binding z-score [16] | PBM binding z-score [17] | PBM binding z-score [18] | PBM binding z-score [19] | PBM binding z-score [20]
CAGCTTAGGTCAGGGCCAGTATAGGAGGAACGTT | 2.21 | 1.3 | -0.0157 | 0.814 | -0.56 | 2.17 | 0.606 | 0.732 | -0.0225 | 0.447 | 1.28 | 0.782 | -0.279 | -1.2 | 1.34 | 0.726 | 0.0136 | 1.68 | 0.556 | 3.79
ATCTCTAGTTAAGACTCAGTTCAGTGAAGAACGC | 0.381 | 0.546 | 0.699 | 0.459 | 0.922 | -0.0115 | -0.0269 | 0.419 | 0.293 | 0.347 | 0.356 | 0.194 | 1.65 | 1.35 | 1.07 | 1.23 | 2.02 | 0.831 | 1.93 | 0.235
CTACCAAGGTGAACAAGGTCGGTGATTACTATTC | 0.778 | 0.251 | -0.361 | 0.578 | -0.54 | 1.69 | 0.819 | 0.753 | -0.269 | 0.288 | 1.91 | 2.78 | 0.327 | -0.584 | 0.38 | 0.812 | 0.00939 | 1.11 | 0.0895 | 1.97
AGAACGAAGGCACGCTGAGTTGATAGCAGAGTAG | -0.877 | -0.66 | -0.838 | -1.06 | -0.997 | -0.367 | 0.622 | -0.693 | -0.318 | -0.476 | -0.47 | -0.214 | -0.0465 | -0.623 | -1.17 | -0.449 | -0.696 | -0.468 | -0.886 | -0.566
CTCGAAAGGTCGTGTTCAGGTGAGTATACCAAAC | 4.67 | 3.64 | 0.232 | 3.31 | 0.113 | 4.76 | 2.42 | 3.38 | 0.878 | 2.07 | 0.51 | 1.95 | 0.275 | 1.56 | 1.51 | 3.14 | 0.411 | 3.85 | 0.304 | 3.78
TCAAATAGGTAAACAGGTGAAAGTCCGTAAGTTA | 0.954 | 0.935 | 0.164 | 0.968 | -0.112 | 2.28 | 2.64 | 3.76 | 4.64 | 4.28 | 4.13 | 3.99 | 0.833 | 0.995 | 1.07 | 0.682 | 0.0929 | 1.16 | 1.7 | 0.892
TAGGCTAGGTCAGATCGGGCCAGTATACGCTATA | 1.84 | 0.947 | -0.397 | 0.688 | -0.542 | 1.42 | 0.684 | 0.646 | -0.0664 | 0.434 | 0.883 | 1.39 | -0.0594 | -0.524 | 0.195 | 1.54 | -0.57 | 1.55 | -0.477 | 3.3
GCTCGGAGGACAAGGTCAGATCTTTGTCCGTAGA | 2.14 | 2.12 | -0.175 | 1.87 | -0.0535 | 2.68 | 0.835 | 1.44 | -0.124 | 0.769 | -0.309 | 0.755 | -0.782 | -0.686 | 0.86 | 1.87 | -0.322 | 2.22 | -0.579 | 3.52
ATCTCTAGGTAAGACTCAGTTCAGGGAAGAACGC | 0.579 | 0.883 | 0.863 | 0.68 | 1.19 | 0.432 | 0.216 | 0.397 | 0.337 | 0.289 | 1.95 | 0.842 | 1.12 | 0.798 | 0.913 | 1.19 | 1.64 | 0.799 | 1.28 | 0.579
CCTAGTGGGCCACGAAAGGTCATTGATTCAGTGA | 3.59 | 5.34 | 4.51 | 4.3 | 0.26 | 4.7 | 4.51 | 4.88 | 2.04 | 4.15 | 5.45 | 5.59 | 0.164 | -0.293 | 2.95 | 5.35 | 1.17 | 5.06 | 0.966 | 3.93
AGAATGCGGTTAAGATCAGGGAAACAGAATACAT | -0.249 | -0.195 | -0.0658 | -0.185 | -0.913 | -0.181 | 0.331 | 0.0448 | 0.301 | 0.258 | -0.441 | -0.00811 | 0.624 | 0.11 | 0.393 | -0.295 | -0.312 | -0.225 | 0.513 | -0.152
CTGGAAAGGTCGGTTGAGGTGAGTATACGGATAA | 2.81 | 1.32 | 0.136 | 1.12 | -0.219 | 2.57 | 0.576 | 0.975 | -0.182 | 0.424 | -0.117 | 0.957 | -0.556 | 0.0614 | 0.799 | 3.21 | -0.0647 | 2.05 | 0.351 | 2.89
CCTAGCAGGCCAAACTGGGTCACTCAAGGCTTGA | 0.705 | 0.962 | -0.345 | 1.07 | -0.564 | 3.05 | 1.74 | 2.06 | -0.348 | 0.712 | 4.11 | 4.34 | -0.371 | -1.09 | 0.924 | 1.05 | -0.482 | 1.77 | -0.26 | 1.61
TTACCAAGGTGAAAGGTCGTTTATGCACGCCTTG | 3.55 | 3.3 | 0.773 | 3.33 | 0.0475 | 5.2 | 8.69 | 7.73 | 6.93 | 8.46 | 2.69 | 4.38 | 1.05 | 0.279 | 1.68 | 3.9 | 0.719 | 5.53 | 0.296 | 2.75
